Assay results from the antibiotic and cytotoxicity screens of Wong et al. (2023).
Hit rate of the full screen: of about 39,000 compounds, about 3,300 (8.5%) were called active. The sample as a whole holds a higher share of actives than the screen did.

Each compound was assayed on HepG2 (assay: cytotoxicity call (relative viability < 0.9)). Settings: 10 µM.

Row | Compound | cytotoxicity call
1 | Cc1ccc(S[C@]2(C(=O)NCC(C)C)CC(=O)N(Cc3ccccc3C(F)(F)F)[C@@H]2c2ccc(CO)cc2)cc1 | inactive
2 | C[C@@H]1CN([C@H](C)CO)C(=O)c2cc(NC(=O)Nc3cccc4ccccc34)ccc2O[C@@H]1CN(C)CC1CCCCC1 | active
3 | C[C@H]1CN([C@@H](C)CO)C(=O)CCCn2cc(nn2)CO[C@@H]1CN(C)C(=O)c1ccc(N2CCN(C)CC2)cc1 | active
4 | COc1ccc(NC(=O)Nc2ccc3c(c2)C(=O)N([C@@H](C)CO)C[C@H](C)[C@@H](CN(C)Cc2ccc(Cl)c(Cl)c2)O3)cc1 | inactive
5 | C[C@@H]1CN([C@H](C)CO)C(=O)c2cc(NC(=O)CCCCCC(=O)Nc3ccccc3N)ccc2O[C@@H]1CN(C)Cc1ccc(Cl)c(Cl)c1 | inactive
6 | O=C(CSc1nnc[nH]1)C1CC1 | inactive
7 | C[C@H]1CN([C@@H](C)CO)C(=O)c2cccc(NC(=O)NC3CCCCC3)c2O[C@H]1CN(C)Cc1ccc(Oc2ccccc2)cc1 | inactive
8 | C[C@@H]1CN([C@@H](C)CO)C(=O)c2c(c3ccccc3n2C)-c2ccccc2CO[C@H]1CN(C)CC1CCCCC1 | inactive
9 | C=CCN1C(=O)[C@@H]2[C@@H](C1=O)[C@@H]1C=C[C@@H]2C1 | inactive
10 | CC1(C)C[C@@](CCN)(Cc2ccccc2)CCO1 | inactive
11 | CN(C)CCCCNC(=O)[C@@H]1C[C@@H]2C(=O)N[C@@H](CCCCN(C)C)C(=O)N2[C@@H]1c1cccc(OCCO)c1 | inactive
12 | Cc1ccc(S(=O)(=O)N(C)C[C@H]2OCCCC[C@H](C)Oc3ccc(NC(=O)CCC(F)(F)F)cc3C(=O)N([C@H](C)CO)C[C@H]2C)cc1 | inactive
13 | C[C@H]1CN([C@@H](C)CO)C(=O)c2cc(NC(=O)Nc3cccc4ccccc34)ccc2O[C@@H]1CN(C)CC1CCCCC1 | inactive
14 | C[C@@H]1CN([C@@H](C)CO)C(=O)c2cc(NC(=O)Nc3ccc4c(c3)OCO4)ccc2O[C@@H]1CN(C)Cc1ccc(Oc2ccccc2)cc1 | active
15 | C[C@@H]1CN([C@@H](C)CO)C(=O)Cc2cc(NC(=O)Nc3ccc(C(F)(F)F)cc3)ccc2O[C@@H]1CN(C)Cc1ccc(C(=O)O)cc1 | inactive
16 | C[C@@H]1CCCCO[C@@H](CN(C)C(=O)Nc2ccccc2)[C@@H](C)CN([C@H](C)CO)C(=O)c2cc(NS(=O)(=O)c3ccc(Cl)cc3)ccc2O1 | inactive
17 | CC(C)NC(=O)N(C)C[C@@H]1Oc2cc(C#Cc3cccc(F)c3)ccc2S(=O)(=O)N([C@@H](C)CO)C[C@@H]1C | inactive
18 | C[C@@H]1CCCCO[C@H](CN(C)C(=O)Nc2ccc(C(F)(F)F)cc2)[C@H](C)CN([C@@H](C)CO)C(=O)c2cc(NC(=O)CCC(F)(F)F)ccc2O1 | active
19 | C[C@@H]1CN([C@@H](C)CO)C(=O)c2cccc(NC(=O)Nc3ccccc3)c2O[C@H]1CN(C)Cc1ccc(C(=O)Nc2ccccc2N)cc1 | inactive
20 | C[C@@H]1CCCCO[C@@H](CN(C)S(=O)(=O)c2ccc(Cl)cc2)[C@@H](C)CN([C@@H](C)CO)C(=O)c2cc(NS(=O)(=O)c3ccc(Cl)cc3)ccc2O1 | inactive
21 | C[C@H]1CN([C@@H](C)CO)C(=O)c2cc(NS(=O)(=O)c3ccccc3)ccc2O[C@@H]1CN(C)S(C)(=O)=O | active
22 | C[C@H](CO)N1C[C@H](C)[C@@H](CN(C)C(=O)c2cccc(F)c2)Oc2cc(-c3ccncc3)ccc2S1(=O)=O | inactive

Row | Compound | cytotoxicity call
23 | C[C@H](CO)N1C[C@H](C)[C@@H](CN(C)C(=O)C2CCCCC2)OCCCC[C@H](C)Oc2ccc(NC(=O)Nc3ccc(C(F)(F)F)cc3)cc2C1=O | inactive
24 | Cc1ccc(S(=O)(=O)N2C[C@H](O)COC[C@@H]3O[C@H](CC(=O)NCc4ccc(Cl)c(Cl)c4)CC[C@H]32)cc1 | active
25 | C[C@H](CO)N1C[C@H](C)[C@H](CN(C)Cc2ccc(Cl)c(Cl)c2)Oc2ccc(NS(=O)(=O)c3ccc(F)cc3)cc2CC1=O | inactive
26 | C[C@H](CO)N1C[C@H](C)[C@H](CN(C)C(=O)Nc2cccc3ccccc23)OCCCC[C@H](C)Oc2ccc(NS(=O)(=O)c3cn(C)cn3)cc2C1=O | inactive
27 | COc1ccc(S(=O)(=O)Nc2ccc3c(c2)C(=O)N([C@@H](C)CO)C[C@H](C)[C@@H](CN(C)CC2CCCCC2)OCCCC[C@H](C)O3)cc1 | inactive
28 | Cc1cc(C(=O)Nc2cccc3c2O[C@@H](CN(C)C(=O)Nc2ccccc2)[C@H](C)CN([C@@H](C)CO)C3=O)n(C)n1 | inactive
29 | COc1ccc(NC(=O)Nc2ccc3c(c2)C(=O)N([C@H](C)CO)C[C@@H](C)[C@H](CN(C)S(=O)(=O)c2ccc(F)cc2)OCCCC[C@H](C)O3)cc1 | active
30 | C[C@H](CO)N1C[C@H](C)[C@@H](CN(C)S(=O)(=O)c2ccc(Cl)cc2)Oc2ccc(N(C)C)cc2CC1=O | inactive
31 | Cc1noc(C)c1NC(=O)Nc1ccc2c(c1)CC(=O)N([C@H](C)CO)C[C@H](C)[C@@H](CN(C)Cc1ccc(Oc3ccccc3)cc1)O2 | inactive
32 | CCCCCS(=O)(=O)CCCCCCCCCCn1c(-c2ccc(O)cc2)c(C)c2cc(O)ccc21 | active
33 | COc1ccc(NC(=O)Nc2ccc3c(c2)CC(=O)N([C@H](C)CO)C[C@@H](C)[C@H](CN(C)CC2CCCCC2)O3)cc1 | inactive
34 | C[C@@H]1CN([C@H](C)CO)C(=O)CCCn2nncc2CO[C@@H]1CN(C)C(=O)Nc1ccc(N2CCN(C)CC2)cc1 | inactive
35 | C[C@@H]1CCCCO[C@H](CN(C)C(=O)Nc2ccc(C(F)(F)F)cc2)[C@H](C)CN([C@H](C)CO)C(=O)c2cc(NC(=O)CCC(F)(F)F)ccc2O1 | inactive
36 | CCCC[C@@H](C#N)c1ccccn1 | inactive
37 | O=C(C[C@@H]1C[C@H]2c3cc(NC(=O)Nc4ccc(C(F)(F)F)cc4)ccc3O[C@H]2[C@@H](CO)O1)NC1CCCCC1 | inactive
38 | C[C@@H]1CCCCO[C@H](CN(C)C(=O)NC2CCCCC2)[C@@H](C)CN([C@H](C)CO)C(=O)c2cc(NC(=O)c3ccccc3)ccc2O1 | inactive
39 | C[C@H]1CN([C@@H](C)CO)C(=O)c2cccc(NC(=O)Nc3ccc(F)cc3)c2O[C@H]1CN(C)S(C)(=O)=O | inactive
40 | C[C@@H]1CN([C@H](C)CO)C(=O)c2cc(NC(=O)NC3CCCCC3)ccc2O[C@@H](C)CCCCO[C@@H]1CN(C)C(=O)c1ccccc1 | inactive
41 | O=C(NCC(=O)N1CCOCC1)c1ccccc1 | inactive
42 | CCS(=O)(=O)N1CC[C@]2(CC1)CN([C@H](CO)c1[nH]c3cc(ccc3c12)OC)C(=O)c1ccc(cc1)F | inactive
43 | COc1ccc(S(=O)(=O)Nc2ccc3c(c2)C(=O)N([C@@H](C)CO)C[C@@H](C)[C@@H](CN(C)Cc2ccc(Oc4ccccc4)cc2)O3)cc1 | active
44 | Cc1ccc(S(=O)(=O)N(C)C[C@H]2Oc3ccc(NC(=O)Nc4ccc(C(F)(F)F)cc4)cc3CC(=O)N([C@@H](C)CO)C[C@@H]2C)cc1 | active
